This is an account of results in PubChem BioAssay AID1508601 (ICCB-Longwood Screening Facility, Harvard Medical School, 2020).

Out of some 5,700 compounds screened, about 85 (1%) were called active. Rule as the data show it: active = p53-positive nuclei above about 36% (passing the limit was not always enough); inactive = the rest. The full list was thinned out, with actives kept by preference.

The nature of test [1]: nuclear p53 accumulation, HPV+ cells – imaging, p53-positive nuclei imaging, 24 h, 48 h (AID 1508601). To be noted: 24/48 h.
Test [2] deals with Cellular tumor antigen p53 (Homo sapiens) (UniProt P04637). Described as above. To be noted: 24/48 h, stronger effect = higher value.
The mark [3] stands for this setting: measured here: cell number at 24 h, concentration not given here.
The mark [4] stands for this setting: measured here: cell number at 48 h, concentration not given here.
The mark [5] stands for this setting: measured here: p53 positive nuclei at 24 h, concentration not given here.
[6] abbreviates: measured here: cell number at 24 h, Library stock concentration: 10 mM.
Where [7] appears, read: measured here: cell number at 48 h, Library stock concentration: 10 mM.
[8] abbreviates: Library stock concentration: 10 mM.
[9] abbreviates: measured here: p53 positive nuclei at 24 h, Library stock concentration: 10 mM.
Where [10] appears, read: measured here: cell number at 24 h, Library stock concentration: 80 uM.
Setting [11] is: measured here: cell number at 24 h, Library stock concentration: 400 uM.
Where [12] appears, read: measured here: cell number at 24 h, Library stock concentration: 2 mM.
The mark [13] stands for this setting: measured here: cell number at 48 h, Library stock concentration: 80 uM.
[14] abbreviates: measured here: cell number at 48 h, Library stock concentration: 400 uM.
[15] abbreviates: measured here: cell number at 48 h, Library stock concentration: 2 mM.
Where [16] appears, read: Library stock concentration: 80 uM.
Setting [17] is: Library stock concentration: 400 uM.
Setting [18] is: Library stock concentration: 2 mM.
Setting [19] is: measured here: p53 positive nuclei at 24 h, Library stock concentration: 80 uM.
Where [20] appears, read: measured here: p53 positive nuclei at 24 h, Library stock concentration: 400 uM.
[21] abbreviates: measured here: p53 positive nuclei at 24 h, Library stock concentration: 2 mM.

Cellular tumor antigen p53 (Homo sapiens), sequence (P04637 whole entry, looked up): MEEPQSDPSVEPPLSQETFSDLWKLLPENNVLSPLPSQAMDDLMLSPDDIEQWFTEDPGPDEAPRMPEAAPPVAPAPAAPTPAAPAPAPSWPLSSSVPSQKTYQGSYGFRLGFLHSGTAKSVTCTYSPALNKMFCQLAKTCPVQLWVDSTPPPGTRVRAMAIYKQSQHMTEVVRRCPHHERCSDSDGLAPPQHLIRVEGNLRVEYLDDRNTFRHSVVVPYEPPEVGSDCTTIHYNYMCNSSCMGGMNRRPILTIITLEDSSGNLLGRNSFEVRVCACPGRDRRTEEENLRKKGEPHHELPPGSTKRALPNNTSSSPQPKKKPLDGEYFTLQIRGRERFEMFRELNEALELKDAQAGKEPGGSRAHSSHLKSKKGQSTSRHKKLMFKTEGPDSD

Turning to `CC[C@@]1(O)C[C@H](O[C@H]2C[C@H](N(C)C)[C@H](O)[C@H](C)O2)c2c(cc3c(c2O)C(=O)c2c(O)cccc2C3=O)[C@H]1C(=O)OC`, the nuclei count, normalised in test [1] (setting [3]) amounted to 50.2%; in test [1] (setting [4]), 38.4%. The p53-positive nuclei, normalised in test [2] (concentration not given here) was 27.4% (inactive); in test [2] (setting [5]), 16.3%.

In the case of `CC[C@@]1(O)C[C@H](O)c2c(cc3c(c2O)C(=O)c2c(O)ccc(O)c2C3=O)[C@H]1C(=O)OC`, the figures for the nuclei count, normalised in test [1] (setting [3]) and in test [1] (setting [4]) were 83.7% and 84%, respectively. For the same compound, the p53-positive nuclei, normalised is 23.5% (inactive) in test [2] (concentration not given here) and 4.09% in test [2] (setting [5]).

For `CC[C@@]1(O)C[C@H](O[C@H]2C[C@H](N(C)C)[C@H](O)[C@H](C)O2)c2c(cc3c(c2O)C(=O)c2c(O)ccc(O)c2C3=O)[C@H]1C(=O)OC`, the nuclei count, normalised in test [1] (setting [3]) was determined as 29.9%; in test [1] (setting [4]), 15.5%. The p53-positive nuclei, normalised in test [2] (concentration not given here) was 92.8% (active); in test [2] (setting [5]), 88.5%.

Turning to `CCCCC/C=C\C/C=C\C/C=C\C/C=C\CCCC(=O)Nc1cccc([N+](=O)[O-])c1`, the results for the nuclei count, normalised in test [1] (setting [3]) and in test [1] (setting [4]) were 108% and 112%, respectively. In addition, the values for the p53-positive nuclei, normalised in test [2] (concentration not given here) and in test [2] (setting [5]) were -0.154% (inactive) and -0.0854%, respectively.

For the compound `CN1CCC(N(C)CCC2CCOCC2)CC1`, the figures for the nuclei count, normalised in test [1] (setting [3]) and in test [1] (setting [4]) were 102% and 105%, respectively. Moreover, the p53-positive nuclei, normalised is -0.0157% (inactive) in test [2] (concentration not given here) and -0.151% in test [2] (setting [5]).

In the case of `CN1C(=O)[C@@]23C[C@]4([C@]56C[C@@]78SS[C@@](CO)(C(=O)N7[C@@H]5Nc5ccccc56)N(C)C8=O)c5ccccc5N[C@H]4N2C(=O)[C@]1(CO)SS3`, the nuclei count, normalised in test [1] (measured here: cell number at 24 h, Library stock concentration: 500 nM) worked out at 119%; in test [1] (measured here: cell number at 24 h, Library stock concentration: 1.5 uM), 109%; in test [1] (measured here: cell number at 24 h, Library stock concentration: 4.6 uM) it was 104%; in test [1] (measured here: cell number at 24 h, Library stock concentration: 13.7 uM), 98.9%; in test [1] (measured here: cell number at 24 h, Library stock concentration: 41 uM), 67.2%; in test [1] (measured here: cell number at 24 h, Library stock concentration: 123 uM) it was 42.7%. The nuclei count, normalised in test [1] (measured here: cell number at 24 h, Library stock concentration: 370 uM) turned out to be 46.4%; in test [1] (measured here: cell number at 24 h, Library stock concentration: 1.111 mM), 36.8%; in test [1] (measured here: cell number at 24 h, Library stock concentration: 3.333 mM), 34.9%; in test [1] (setting [6]) it was 41.7%; in test [1] (measured here: cell number at 48 h, Library stock concentration: 500 nM), 117%; in test [1] (measured here: cell number at 48 h, Library stock concentration: 1.5 uM), 107%. Also, the nuclei count, normalised in test [1] (measured here: cell number at 48 h, Library stock concentration: 4.6 uM) was 101%; in test [1] (measured here: cell number at 48 h, Library stock concentration: 13.7 uM), 85.5%; in test [1] (measured here: cell number at 48 h, Library stock concentration: 41 uM), 44.9%; in test [1] (measured here: cell number at 48 h, Library stock concentration: 123 uM), 30.9%; in test [1] (measured here: cell number at 48 h, Library stock concentration: 370 uM), 32.7%; in test [1] (measured here: cell number at 48 h, Library stock concentration: 1.111 mM) it was 24.5%. In addition, the nuclei count, normalised in test [1] (measured here: cell number at 48 h, Library stock concentration: 3.333 mM) was determined as 23.4%; in test [1] (setting [7]) it was 27.3%. Also, the p53-positive nuclei, normalised in test [2] (Library stock concentration: 500 nM) was 0.0843% (inactive); in test [2] (Library stock concentration: 1.5 uM), 0.192% (inactive); in test [2] (Library stock concentration: 4.6 uM), 0.185% (inactive); in test [2] (Library stock concentration: 13.7 uM), 1.67% (inactive); in test [2] (Library stock concentration: 41 uM), 83.6% (active); in test [2] (Library stock concentration: 123 uM), 95.7% (active). Further, the p53-positive nuclei, normalised was 94.5% (active) in test [2] (Library stock concentration: 370 uM); 72.8% (active) in test [2] (Library stock concentration: 1.111 mM); 12.8% (inactive) in test [2] (Library stock concentration: 3.333 mM); 7.98% (inactive) in test [2] (setting [8]); -0.114% in test [2] (measured here: p53 positive nuclei at 24 h, Library stock concentration: 500 nM); -0.173% in test [2] (measured here: p53 positive nuclei at 24 h, Library stock concentration: 1.5 uM). In addition, the p53-positive nuclei, normalised in test [2] (measured here: p53 positive nuclei at 24 h, Library stock concentration: 4.6 uM) is 0.0127%; in test [2] (measured here: p53 positive nuclei at 24 h, Library stock concentration: 13.7 uM) it was 13.4%; in test [2] (measured here: p53 positive nuclei at 24 h, Library stock concentration: 41 uM), 101%; in test [2] (measured here: p53 positive nuclei at 24 h, Library stock concentration: 123 uM), 116%; in test [2] (measured here: p53 positive nuclei at 24 h, Library stock concentration: 370 uM), 117%; in test [2] (measured here: p53 positive nuclei at 24 h, Library stock concentration: 1.111 mM) it was 105%. Further, the p53-positive nuclei, normalised in test [2] (measured here: p53 positive nuclei at 24 h, Library stock concentration: 3.333 mM) worked out at 30.1%; in test [2] (setting [9]), 12.6%.

As for `NCCc1ccccc1Br`, the nuclei count, normalised in test [1] (setting [10]) turned out to be 86.4%; in test [1] (setting [11]), 90.6%; in test [1] (setting [12]), 89.9%; in test [1] (setting [6]), 98.5%; in test [1] (setting [13]) it was 92.2%; in test [1] (setting [14]), 90.8%. Also, the nuclei count, normalised worked out at 95% in test [1] (setting [15]) and 98.1% in test [1] (setting [7]). Moreover, the p53-positive nuclei, normalised is 0.0704% (inactive) in test [2] (setting [16]); 0.0834% (inactive) in test [2] (setting [17]); 0.0298% (inactive) in test [2] (setting [18]); 0.0211% (inactive) in test [2] (setting [8]); 0.101% in test [2] (setting [19]); 0.248% in test [2] (setting [20]). The values for the p53-positive nuclei, normalised in test [2] (setting [21]) and in test [2] (setting [9]) were -0.0657% and -0.0492%, respectively.

In the case of `CN1CCC(C(=O)c2cccc(NC(=O)c3c(F)cc(F)cc3F)n2)CC1`, the nuclei count, normalised in test [1] (setting [10]) amounted to 126%; in test [1] (setting [11]) it was 115%; in test [1] (setting [12]), 121%; in test [1] (setting [6]), 116%; in test [1] (setting [13]), 118%; in test [1] (setting [14]), 108%. The results for the nuclei count, normalised in test [1] (setting [15]) and in test [1] (setting [7]) were 108% and 105%, respectively. Further, the p53-positive nuclei, normalised was -0.0182% (inactive) in test [2] (setting [16]); -0.00116% (inactive) in test [2] (setting [17]); -0.0434% (inactive) in test [2] (setting [18]); -0.0859% (inactive) in test [2] (setting [8]); -0.0846% in test [2] (setting [19]); 0.109% in test [2] (setting [20]). Besides, the results for the p53-positive nuclei, normalised in test [2] (setting [21]) and in test [2] (setting [9]) were 0.0583% and -0.136%, respectively.
